Compound activity as filed in PubChem.
D1 antagonist = Antagonist of Human D 1 Dopamine Receptor: qHTS. activity change, negative = inhibition, % at 10 µM. D(1A) dopamine receptor (Homo sapiens), P21728. AID 504652, 2011. HEK293 TREx D1 cells, calcium flux, dopamine EC80; active compounds read low. actives 3.2% (n = 360,000); in the data active = activity change below about -30%; note: % is set by controls: 0 for no effect and ±100 for the full control effect
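HEK293 T-REx cells expressing inducible, force-coupled D1 receptor; no-wash Ca dye, 30–90 min RT. Cmpd → 180 s read at 1 Hz → EC80 DA → 180 s read.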
D1 agonist = Allosteric Agonists of the Human D1 Dopamine Receptor: qHTS; D(1A) dopamine receptor (Homo sapiens), P21728; HEK293 T-REx D1 cells, calcium flux, agonist mode; AID 504660, 2011; activation, % at 2 µM; actives 1% (n = 360,000); note: 0% is about no effect
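Tetracycline-induced HEK293 TREx D1 cells, force-coupled to calcium signalling, were dye-loaded with a no-wash calcium kit. Compound was pin-added after a 10 s baseline. Fluorescence was read kinetically at 1 cycle/s for 180 s, with calcium rises flagged as agonism.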
TRHR agonist-1 = qHTS for Small Molecule Agonists and Allosteric Enhancers of Human TRH Receptor: Primary Screen for Agonists | Thyrotropin-releasing hormone receptor (Homo sapiens), P34981 | TRHR cells, calcium flux fluo-8, FDSS agonist mode | activation, % at 2 µM | actives 0.18% (n = 360,000) | AID 493084, 2011; note: 0% is about no effect
Target sequence (P34981 whole entry, looked up): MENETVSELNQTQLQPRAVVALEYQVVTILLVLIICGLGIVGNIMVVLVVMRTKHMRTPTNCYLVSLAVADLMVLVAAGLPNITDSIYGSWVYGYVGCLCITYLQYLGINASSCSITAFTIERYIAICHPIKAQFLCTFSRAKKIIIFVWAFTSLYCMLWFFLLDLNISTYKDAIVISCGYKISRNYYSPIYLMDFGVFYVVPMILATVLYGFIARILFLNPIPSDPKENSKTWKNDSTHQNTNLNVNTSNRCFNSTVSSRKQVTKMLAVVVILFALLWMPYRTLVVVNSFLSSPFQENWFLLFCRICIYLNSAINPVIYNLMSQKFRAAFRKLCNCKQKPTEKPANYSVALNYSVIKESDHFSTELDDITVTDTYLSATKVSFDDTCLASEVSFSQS
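Read-out: compound-evoked intracellular calcium rise in TRHR cells, fluo-8 dye, kinetic FDSS fluorescence at 1 s/cycle following a 10-cycle baseline. Cells cultured overnight before dye loading (30 min–1.5 h, RT).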
TRHR enhancer-1 = qHTS for Small Molecule Agonists and Allosteric Enhancers of Human TRH Receptor: Primary Screen for Enhancers. Thyrotropin-releasing hormone receptor (Homo sapiens), P34981. TRHR cells, fluo-8 calcium fluorescence, EC20 TRH enhancement. enhancement, % at 2 µM. actives 0.66% (n = 360,000). AID 493056, 2011; in the data active = enhancement above about 30%; note: 0% is about no effect
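TRHR-expressing cells loaded with fluo-8 calcium dye were read kinetically (ex 480/em 530) during compound addition, then stimulated with an EC20 of TRH (10 nM final). Enhancement of the Gq-mediated intracellular calcium response was scored.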
D1 potentiator = Potentiators of Human D1 Dopamine Receptor: qHTS. AID 504651, 2011. potentiation, % at 10 µM. HEK293 TREx D1 cells, calcium flux, dopamine EC20 potentiation. actives 0.036% (n = 360,000). D(1A) dopamine receptor (Homo sapiens), P21728; in the data active = potentiation above about 30%; note: 0% is about no effect
TRHR enhancer-2 = qHTS for Small Molecule Agonists and Allosteric Enhancers of Human TRH Receptor: Confirmation Screen for Enhancers | shares compounds with TRHR enhancer-1 | TRH receptor cell assay, enhancer confirmation qHTS | activity change, negative = inhibition, % at 46.1 µM | 970 tested, under 10 active | AID 493076, 2011; active = well fitted curve in the direction sought with a large enough effect; inconclusive = small, poorly fitted or top-dose-only effect, or another doubt; inactive = no such curve, though single readings can be large; an effect the other way counts as inactive or inconclusive;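 note: compound effect scored on response to added TRH at EC20 of 10 nM; 0% is about no effect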
TRHR agonist-2 = qHTS for Small Molecule Agonists and Allosteric Enhancers of Human TRH Receptor: Confirmation Screen for Agonists | shares compounds with TRHR enhancer-1 | TRHR-expressing cells, agonist activation read-out | Potency, µM (series often up to 46.1 µM), for inactives: at the highest dose activation, usual class: activators | actives 8% (n = 970) | AID 493078, 2011; active = well fitted curve in the direction sought with a large enough effect; inconclusive = small, poorly fitted or top-dose-only effect, or another doubt; inactive = no such curve, though single readings can be large; an effect the other way counts as inactive or inconclusive; note: potency is the fitted concentration of half-maximal effect; 0% is about no effect; nearly all actives have a fitted effect of over 75% in size
* = called active by the depositor. Hits are enriched below; roughly 4.7% of the tested compounds scored in any of these assays. Cut-off read from the data, not from the text of the source, unless noted: active = activation above about 30%; inactive = the rest.

COc1cc(OC)cc(C(=O)NCc2cc(C)nc3ccccc23)c1 was read as D1 antagonist -2.7, D1 agonist 4.6, TRHR agonist-1 33.1*, TRHR enhancer-1 -1.9, D1 potentiator 10.8, TRHR enhancer-2 -7.6 and TRHR agonist-2 0.7%.
For Cc1c(NC(=O)CN2C(=O)NC(C)(c3ccccc3)C2=O)c(=O)n(-c2ccccc2)n1C (stereo not given) the results were D1 antagonist -31.6*, D1 agonist 2.7, TRHR agonist-1 0.4, TRHR enhancer-1 48.4*, D1 potentiator -4.9, TRHR enhancer-2 -2.2 and TRHR agonist-2 -0.2%.
For COc1ccc(C(=O)c2sc3nc(-c4ccccc4)ccc3c2N)cc1OC the results were D1 antagonist 1.1, D1 agonist 57.4*, TRHR agonist-1 44.2*, TRHR enhancer-1 2.1, D1 potentiator -5.2, TRHR enhancer-2 -3.0 and TRHR agonist-2 inconclusive.
`O=C(NCCCN=C1NS(=O)(=O)c2ccccc21)c1ccc(F)cc1` gave D1 antagonist -1.8, D1 agonist 12.5, TRHR agonist-1 0.6, TRHR enhancer-1 57.9*, D1 potentiator -3.4, TRHR enhancer-2 2.3 and TRHR agonist-2 4.6%.
`Cc1cccc(C)c1NC(=O)COC(=O)c1ccccc1Nc1ccccc1` gave D1 antagonist -7.9, D1 agonist 2.9, TRHR agonist-1 34.9*, TRHR enhancer-1 2.1, D1 potentiator 2.0, TRHR enhancer-2 -3.4 and TRHR agonist-2 -0.8%.
`COc1ccc2nc3ccccc3nc2c1` gave D1 antagonist -14.3, D1 agonist -1.4, TRHR agonist-1 1.0, TRHR enhancer-1 48.9*, D1 potentiator 3.9, TRHR enhancer-2 -0.9 and TRHR agonist-2 1.6%.
Screening O=C(NCCc1ccc(Cl)cc1)c1c2c(nc3ccccc13)C(=O)N(C1CCCCC1)C2 returned D1 antagonist 8.1, D1 agonist 1.6, TRHR agonist-1 0.0, TRHR enhancer-1 -0.8 and D1 potentiator -6.5.
Cc1cccc(N(CC(=O)NC2CCCC2)C(=O)CCC(=O)Nc2nc(C)cs2)c1 was read as D1 antagonist 24.8, D1 agonist 6.7, TRHR agonist-1 1.5, TRHR enhancer-1 3.3 and D1 potentiator -2.1.
For COc1cc(OC)c(NC(=O)N2CCC(CN3CCCC3)CC2)cc1Cl the results were D1 antagonist 0.0, D1 agonist -2.3, TRHR agonist-1 -0.5, TRHR enhancer-1 4.0 and D1 potentiator -2.3.
For CCC1CN(C(=O)NCc2ccc(F)cc2)c2cc(Cl)ccc2O1 (stereo not given) the results were D1 antagonist -10.0, D1 agonist 3.6, TRHR agonist-1 1.0, TRHR enhancer-1 -2.0 and D1 potentiator -8.8.
Screening CC(C)c1ccccc1N=C1SCCN1C1CCS(=O)(=O)C1 (stereo not given) returned D1 antagonist -1.2, D1 agonist 1.5, TRHR agonist-1 -0.2, TRHR enhancer-1 69.9*, D1 potentiator -0.8, TRHR enhancer-2 0.6 and TRHR agonist-2 inconclusive.
O=C(c1ccc(C(F)(F)F)cc1)C1CCCN(C(=O)CN2CCCC2=O)C1 (stereo not given) was read as D1 antagonist 21.7, D1 agonist -0.1, TRHR agonist-1 -0.2, TRHR enhancer-1 56.3*, D1 potentiator -1.6, TRHR enhancer-2 -3.0 and TRHR agonist-2 4.4%.
For CCCc1cc(C(=O)N2CCCC(C(=O)c3cccc4ccccc34)C2)n(C)n1 (stereo not given) the results were D1 antagonist -3.2, D1 agonist 3.9, TRHR agonist-1 -0.6, TRHR enhancer-1 46.5*, D1 potentiator -4.4, TRHR enhancer-2 -9.3 and TRHR agonist-2 0.6%.
CN(C)Cc1c(O)ccc2c1O/C(=C\C=C\c1ccccc1)C2=O was read as D1 antagonist 7.4, D1 agonist 44.8*, TRHR agonist-1 27.9, TRHR enhancer-1 -2.7, D1 potentiator 0.9, TRHR enhancer-2 -3.3 and TRHR agonist-2 18.4µM*.
`O=C(NCCc1ccccc1)c1cnc2sc(N3CCCCC3)nn2c1=O` gave D1 antagonist -8.5, D1 agonist 0.6, TRHR agonist-1 0.3, TRHR enhancer-1 6.1 and D1 potentiator -4.8.
CSCCC(NS(=O)(=O)c1ccc2c(c1)oc(=O)n2C)C(=O)N1CCN(c2cc(Cl)ccc2C)CC1 (stereo not given) was read as D1 antagonist -8.9, D1 agonist 1.6, TRHR agonist-1 -0.2, TRHR enhancer-1 -3.1 and D1 potentiator -0.1.
For COc1ccc(C(=O)NCCc2nnc3ccc(SCC(=O)NCc4ccccc4)nn23)cc1 the results were D1 antagonist 4.4, D1 agonist 0.7, TRHR agonist-1 -0.5, TRHR enhancer-1 63.6*, D1 potentiator -8.3, TRHR enhancer-2 -6.4 and TRHR agonist-2 -0.7%.
O=C(NCC(c1cccnc1)N1CCN(Cc2ccccc2)CC1)C(=O)Nc1ccc(Cl)cc1 (stereo not given) was read as D1 antagonist -17.5, D1 agonist 2.7, TRHR agonist-1 0.1, TRHR enhancer-1 -7.9 and D1 potentiator -2.0.
`Cc1cccc(NC(=O)CSc2cccc3cccnc23)c1` gave D1 antagonist -11.4, D1 agonist 3.5, TRHR agonist-1 26.8, TRHR enhancer-1 -3.1, D1 potentiator -1.4, TRHR enhancer-2 -12.6 and TRHR agonist-2 0.7%.
For CCc1nc2ccc(C(=O)NCc3ccc(N(C)C)cc3)cc2nc1CC the results were D1 antagonist -3.6, D1 agonist 0.8, TRHR agonist-1 -1.1, TRHR enhancer-1 1.7 and D1 potentiator 0.9.
For CCN1CCN(c2oc(/C=C/c3ccc(OC)c(OC)c3)nc2C#N)CC1 the results were D1 antagonist 8.2, D1 agonist 0.1, TRHR agonist-1 0.3, TRHR enhancer-1 0.7 and D1 potentiator -0.3.
`CCOc1ccc(S(=O)(=O)Nc2cccc(C(=O)NCC3CCCO3)c2)cc1` (stereo not given) gave D1 antagonist -38.8*, D1 agonist 3.2, TRHR agonist-1 0.2, TRHR enhancer-1 46.9*, D1 potentiator -8.3, TRHR enhancer-2 -8.5 and TRHR agonist-2 0.7%.
Screening COc1ccc(COC(=O)C2=C(C)NC(=O)NC2c2ccccc2)cc1 (stereo not given) returned D1 antagonist 11.1, D1 agonist 5.9, TRHR agonist-1 0.1, TRHR enhancer-1 43.9*, D1 potentiator 4.2, TRHR enhancer-2 -5.1 and TRHR agonist-2 0.4%.
